Data taken from PubChem BioAssay AID504904 (The Scripps Research Institute Molecular Screening Center, 2011).
Some of the results follow. A number with no mark means an inactive call. Activity calls are given as the source filed them. Rule as the data show it: active = activation above about 18%; inactive = the rest.

The molecules below were run against Mu-type opioid receptor (Homo sapiens) + Delta-type opioid receptor (Homo sapiens) (UniProt P35372+P41143) (assay: agonists of MOR-DOR heterodimerization, confirmation, cell-based, luminescence (AID 504904;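 also: 0% = vehicle-treated cells and 100% = reference agonist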)). Details: cells, luminescence complementation, at 9.3 µM, active compounds read high.
Chain of Mu-type opioid receptor (Homo sapiens) + Delta-type opioid receptor (Homo sapiens) (P35372 whole entry, looked up): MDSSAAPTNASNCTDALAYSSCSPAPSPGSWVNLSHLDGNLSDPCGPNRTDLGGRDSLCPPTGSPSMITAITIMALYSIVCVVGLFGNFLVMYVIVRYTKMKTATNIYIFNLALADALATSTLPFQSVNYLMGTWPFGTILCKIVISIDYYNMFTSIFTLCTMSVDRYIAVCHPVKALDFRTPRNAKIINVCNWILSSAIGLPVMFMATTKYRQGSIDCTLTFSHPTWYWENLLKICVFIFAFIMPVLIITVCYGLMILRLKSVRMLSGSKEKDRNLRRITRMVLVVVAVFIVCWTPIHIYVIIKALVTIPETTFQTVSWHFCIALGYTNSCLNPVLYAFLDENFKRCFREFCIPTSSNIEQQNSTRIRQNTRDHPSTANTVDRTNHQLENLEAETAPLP
Chain of Mu-type opioid receptor (Homo sapiens) + Delta-type opioid receptor (Homo sapiens) (P41143 whole entry, looked up): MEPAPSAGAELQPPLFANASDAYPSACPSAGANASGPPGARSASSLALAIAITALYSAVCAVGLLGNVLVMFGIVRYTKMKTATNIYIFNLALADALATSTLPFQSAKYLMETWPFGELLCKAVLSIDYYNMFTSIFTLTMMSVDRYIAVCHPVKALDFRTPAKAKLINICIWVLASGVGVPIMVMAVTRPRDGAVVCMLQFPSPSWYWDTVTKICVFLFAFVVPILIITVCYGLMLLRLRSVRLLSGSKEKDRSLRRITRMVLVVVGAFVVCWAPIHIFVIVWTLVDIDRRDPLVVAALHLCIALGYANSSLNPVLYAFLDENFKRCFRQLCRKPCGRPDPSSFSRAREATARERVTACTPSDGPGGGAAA

Compound	activation
COCCCNc1nc2c(-c3cccc(C)c3)nnn2c2ccc(Cl)cc12	15.3%
COc1cccc(/C=N/Nc2cc(C)nc(-c3ccccc3O)n2)c1O	-1.59%
COc1ccc(SC[C@H](Cc2ccccc2)N2CCN(CCc3ccccc3)CCC2=O)cc1	28.3% (active)
COc1cc(/C=N/NC(=O)Nc2ccccc2)ccc1OCCOc1ccccc1C	17.1%
COc1ccc(C2Nc3ccccc3C(=O)N2c2ccc(F)cc2)cc1Cn1nnc2ccccc21 (stereo not given)	0.83%
CN(C)CCCN(C(=O)c1ccc(S(=O)(=O)N2CCCc3ccccc32)cc1)c1nc2ccc(F)cc2s1	8.38%
CCCC(=O)NC(C)C(c1cccs1)N1CCN(c2ccccc2)CC1 (stereo not given)	36.7% (active)
CN(CC(=O)Nc1ccc(Cl)cc1)C(=O)c1ccc(COc2ccccc2)cc1	0.49%
O=C(Nc1ccc(OC(F)(F)F)cc1)c1ccc2c(c1)no[n+]2[O-]	13.3%
COc1ccccc1C(CNC(=O)c1ccc(C)c(S(=O)(=O)N2CCCCC2)c1)N(C)C (stereo not given)	3.98%
O=C1N/C(=C/c2cccs2)C(=O)N1Cc1ccc(F)cc1	35% (active)
CN1C(CC(=O)Nc2ccc(Br)cc2)c2ccccc2CC1(C)C (stereo not given)	89.7% (active)
CCNS(=O)(=O)c1ccc(NC(=O)Nc2cccc(OC)c2)cc1	3.23%
CN1CCN(c2ccc([N+](=O)[O-])c(Sc3nc4ccccc4[nH]3)c2)CC1	1.22%
CCC(C(=O)OCC(=O)Nc1ccc(C(=O)Nc2ccc(OC)cc2)cc1)c1ccccc1 (stereo not given)	4.73%
